In PubChem BioAssay (NCI) one finds growth data, which are given here for eight compounds.

Some test systems named below: NCI-H23 lung; NCI-H226 lung; NCI-H322M lung; HOP-62 NSCLC; NCI-H460 lung; HOP-92 NSCLC; NCI-H522 lung; A549/ATCC NSCLC; 786-0 renal; COLO 205 colon; DU-145 prostate; K-562 leukemia; MALME-3M melanoma; MDA-MB-231 breast; RXF 393 renal; SF-268 CNS; SF-295 CNS; SF-539 CNS; UACC-257 melanoma; M14 melanoma.
Common to all, as to test: NCI-60 one-dose screen, 48 h (100 = growth as untreated, 0 = no growth, -100 = all killed)
Conditions in all cases: 10 µM unless noted

About 83,000 compounds went through this panel and 20% of them were active in at least one assay; those are over-represented in the sample as a whole.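 48-hour exposure, single concentration, 96-well plates; percent growth endpoint where 0 means no net growth. Active: below 10.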 A number with no mark means an inactive call. Activity calls are given as the source filed them.

In the case of `O=C1NC(=O)C(c2cnc3ccccn23)=C1c1cn2c3c(cc(F)cc13)CN(C(=O)N1CCCCC1)CC2`, the growth in the test with NCI-H23 lung is 82.1%; in the test on NCI-H226 lung, 46%; in the test on NCI-H322M lung, 72%; in the test on HOP-62 NSCLC, 26.1%; in the test on NCI-H460 lung, 39.1%; in the test with HOP-92 NSCLC, 83%. Moreover, the growth in the test on NCI-H522 lung is 38.7%; with A549/ATCC NSCLC, 34.8%; in the test on 786-0 renal it was 31.1%; in the test with COLO 205 colon it was 26.7%; in the test with DU-145 prostate, 68.7%; with K-562 leukemia, 27.9%. The growth in the test on MALME-3M melanoma was 64.6%; in the test with MDA-MB-231 breast, 70.2%; in the test on RXF 393 renal, 16.6%; in the test on SF-268 CNS, 64.7%; with SF-295 CNS, 35.7%; in the test on SF-539 CNS, 53.8%. Further, the growth with UACC-257 melanoma was 67.1%; in the test with M14 melanoma, 50.7%.

Take `CS(=O)(=O)N1CCc2c(-c3cnc(N)nc3)nc(N3CCOCC3)nc21`: the growth is 22.9% with NCI-H23 lung; 5.8% (active) with NCI-H226 lung; -12.9% (active) in the test with NCI-H322M lung; 4.78% (active) in the test with HOP-62 NSCLC; 10% in the test with NCI-H460 lung; -22.5% (active) with HOP-92 NSCLC. The growth in the test on NCI-H522 lung was 10.5%; with A549/ATCC NSCLC, -0.665% (active); in the test on 786-0 renal, -13.7% (active); with COLO 205 colon, -6.6% (active); in the test on DU-145 prostate, 13.5%; with K-562 leukemia it was 22.3%. Further, the growth was -17.6% (active) with MALME-3M melanoma; 30.4% in the test with MDA-MB-231 breast; -36.2% (active) in the test on RXF 393 renal; 14.7% in the test with SF-268 CNS; -34.7% (active) in the test on SF-295 CNS; -45.1% (active) in the test on SF-539 CNS. The results for the growth with UACC-257 melanoma and with M14 melanoma were -18% (active) and 10.4%, respectively.

Take `CN(C)C[C@@H]1CCn2cc(c3ccccc32)C2=C(C(=O)NC2=O)c2cn(c3ccccc23)CCO1`: the growth was -15.7% (active) with NCI-H23 lung; -12.5% (active) in the test on NCI-H226 lung; 32.2% in the test on NCI-H322M lung; -67.9% (active) in the test on HOP-62 NSCLC; -70.6% (active) in the test with NCI-H460 lung; 46.1% with HOP-92 NSCLC. Besides, the growth in the test with NCI-H522 lung is -23.1% (active); with A549/ATCC NSCLC, -12.4% (active); in the test on 786-0 renal, -69.9% (active); with COLO 205 colon it was -53.8% (active); in the test with DU-145 prostate, 13.2%; with K-562 leukemia, -58.7% (active). The growth in the test on MALME-3M melanoma is -70.5% (active); with MDA-MB-231 breast, -35.8% (active); in the test on RXF 393 renal, -72.9% (active); with SF-268 CNS, 36.6%; in the test on SF-295 CNS, 21%; in the test on SF-539 CNS it was -93.2% (active). For the same compound, the growth in the test with UACC-257 melanoma was -20.1% (active); in the test with M14 melanoma, 3.4% (active).

`CC/C(=C(\c1ccc(OCCN2CCCCCCC2)cc1)c1ccc(OC(=O)C2CCCCC2)cc1)c1ccc(Cl)cc1`: the growth was 99.4% in the test with NCI-H23 lung; 100% with NCI-H226 lung; 80.9% with NCI-H322M lung; 102% in the test with HOP-62 NSCLC; 106% in the test on NCI-H460 lung; 90.3% in the test on HOP-92 NSCLC. In addition, the growth with NCI-H522 lung was 89.4%; with A549/ATCC NSCLC, 104%; with 786-0 renal it was 104%; in the test with COLO 205 colon, 123%; in the test with DU-145 prostate it was 108%; in the test on K-562 leukemia, 84.8%. For the same compound, the growth was 94.1% with MALME-3M melanoma; 93.3% in the test on MDA-MB-231 breast; 110% in the test with RXF 393 renal; 94.7% with SF-268 CNS; 104% in the test on SF-295 CNS; 102% in the test on SF-539 CNS. Further, in the test with UACC-257 melanoma, the growth is 87.3%.

As for `Clc1ccc(C(Cn2ccnc2)OCc2ccsc2Cl)c(Cl)c1` (stereo unspecified), the growth in the test on NCI-H23 lung is 37.9%; with NCI-H226 lung, 63%; with NCI-H322M lung it was 88.2%; in the test with HOP-62 NSCLC, 73.6%; with NCI-H460 lung it was 57.7%; in the test with HOP-92 NSCLC it was 28.7%. Besides, the growth in the test with NCI-H522 lung is 35.1%; with A549/ATCC NSCLC, 56.1%; in the test on 786-0 renal it was 55.6%; with COLO 205 colon it was 62.9%; in the test on DU-145 prostate, 90.3%; in the test on K-562 leukemia, 16%. Further, the growth with MALME-3M melanoma was 65.8%; in the test with MDA-MB-231 breast it was 70.9%; with RXF 393 renal, 27.8%; in the test on SF-268 CNS, 67.5%; in the test on SF-295 CNS, 37.6%; with SF-539 CNS, 72.5%. Further, in the test on UACC-257 melanoma, the growth was 59.7%.

As to `CC(C)(O)CC(=O)NCCn1ccc2ncnc(Nc3ccc(Oc4cccc(C(F)(F)F)c4)c(Cl)c3)c21`, the growth is 20% in the test with NCI-H23 lung; 26.1% in the test on NCI-H226 lung; -2.67% (active) in the test with NCI-H322M lung; -12.2% (active) in the test with HOP-62 NSCLC; 11.1% in the test with NCI-H460 lung; -23.1% (active) in the test with HOP-92 NSCLC. The growth was -20.4% (active) with NCI-H522 lung; 1.14% (active) in the test with A549/ATCC NSCLC; 22.6% with 786-0 renal; -67.4% (active) in the test on COLO 205 colon; 27.4% with DU-145 prostate; 4.49% (active) in the test with K-562 leukemia. The growth with MALME-3M melanoma was -8.01% (active); with MDA-MB-231 breast, 11.9%; in the test with RXF 393 renal, 3.66% (active); with SF-268 CNS, 29.3%; with SF-295 CNS, 31%; in the test on SF-539 CNS, 8.28% (active). For the same compound, the growth in the test with UACC-257 melanoma is -26.8% (active); in the test with M14 melanoma it was -1.37% (active).

With `CN(c1ncccc1CNc1nc(Nc2ccc3c(c2)CC(=O)N3)ncc1C(F)(F)F)S(C)(=O)=O`, the growth with NCI-H23 lung is -18.1% (active); in the test with NCI-H226 lung it was 8.79% (active); in the test with NCI-H322M lung, -11.3% (active); in the test with HOP-62 NSCLC it was -13.3% (active); in the test on NCI-H460 lung it was -36.9% (active); in the test on HOP-92 NSCLC it was 2.42% (active). The growth in the test with NCI-H522 lung is -22.4% (active); in the test with A549/ATCC NSCLC, 2.18% (active); with 786-0 renal, 11.3%; with COLO 205 colon, -85.6% (active); in the test with DU-145 prostate, 11.2%; with K-562 leukemia, 4.58% (active). Besides, the growth is -14.4% (active) with MALME-3M melanoma; 3.93% (active) in the test on MDA-MB-231 breast; -43.3% (active) with RXF 393 renal; 2.36% (active) in the test on SF-268 CNS; 11.8% in the test with SF-295 CNS; -36% (active) in the test on SF-539 CNS. Further, the growth with UACC-257 melanoma was -29.1% (active).

For `O=C(Nc1cnn2ccc(N3CCC[C@@H]3c3cc(F)ccc3F)nc12)N1CC[C@H](O)C1`, the growth in the test with NCI-H23 lung is 87.8%; with NCI-H226 lung, 93.8%; with NCI-H322M lung, 104%; with HOP-62 NSCLC, 71.8%; with NCI-H460 lung it was 84.1%; with HOP-92 NSCLC, 89.5%. The growth is 70.5% in the test with NCI-H522 lung; 72.4% in the test with A549/ATCC NSCLC; 91% with 786-0 renal; 71.6% in the test with COLO 205 colon; 110% with DU-145 prostate; 74.8% in the test with K-562 leukemia. Moreover, the growth in the test on MALME-3M melanoma was 114%; in the test with MDA-MB-231 breast, 88.2%; with RXF 393 renal it was 80.7%; in the test with SF-268 CNS it was 91%; in the test with SF-295 CNS it was 96.9%; in the test with SF-539 CNS, 77.4%. The growth with UACC-257 melanoma is 70.8%.
